CYP2C19 act: increases human CYP2C19 enzyme activity. recombinant CYP2C19, luciferin-H EGE luminescence; active compounds read high; 0 = fully inhibited enzyme, 1 = untreated enzyme. activation factor at 5 µM. 96,000 tested, under 10 active;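 active = activation factor of at least 2 at 5 µM in the primary screen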;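 also: 0 = wells with 2.5 mM tranylcypromine and 1 = vehicle-only wells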
Target sequence (P33261 whole entry, looked up): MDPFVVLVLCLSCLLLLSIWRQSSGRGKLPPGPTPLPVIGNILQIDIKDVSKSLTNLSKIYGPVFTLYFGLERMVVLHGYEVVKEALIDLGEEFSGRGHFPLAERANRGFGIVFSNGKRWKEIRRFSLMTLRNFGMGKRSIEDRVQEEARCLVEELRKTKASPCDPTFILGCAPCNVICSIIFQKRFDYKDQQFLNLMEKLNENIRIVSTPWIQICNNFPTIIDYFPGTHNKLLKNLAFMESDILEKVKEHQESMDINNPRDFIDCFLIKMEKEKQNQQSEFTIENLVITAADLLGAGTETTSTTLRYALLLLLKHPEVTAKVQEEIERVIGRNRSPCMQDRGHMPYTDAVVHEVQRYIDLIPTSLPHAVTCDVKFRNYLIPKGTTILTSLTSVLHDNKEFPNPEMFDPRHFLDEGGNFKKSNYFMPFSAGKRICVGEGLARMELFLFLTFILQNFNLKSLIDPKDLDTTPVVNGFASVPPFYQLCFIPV
Measles CPE: protection of cells from measles virus. protection (pct of control), % at 4 µM. Measles virus-infected cells, CPE protection, absorbance. AID 841. hit rate 1.5% among 140,000; in the data active = protection mostly above about 24%, no sharp cut-off; inactive = mostly below about 26%
CYP2C9 act: increases human cytochrome P450 2C9 activity. P11712. recombinant CYP2C9, luciferin-H conversion, luminescence; active compounds read high; factor 1 = untreated enzyme, 0 = blocked. activation factor at 5 µM. hit rate 1.4% among 96,000;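 active = activation factor of 2 or more for CYP2C9 at a 5 µM dose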;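 also: 0 = sulfaphenazole-blocked wells and 1 = vehicle-only wells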
CYP2C9 inh: human CYP2C9 inhibition. AID 777. inhibition, % at 5 µM. CYP2C9 Supersomes, luciferin-H conversion, luminescence. hit rate 20% among 96,000. P11712;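 active = blocking of liver enzyme CYP2C9 beyond about 50% at 5 µM, limit read from the data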
CYP2C19 inhib: blocks human cytochrome P450 2C19; hit rate 21% among 96,000; inhibition, % at 5 µM; CYP2C19 Supersomes, luciferin-H EGE luminescence, 30 min; P33261; AID 778;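 active = CYP2C19 inhibition above a set limit at 5 µM in the primary screen, cut at about 50% in these data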;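 also: plate controls were negative control wells for no effect and 2.5 mM tranylcypromine positive control for full effect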
* marks the source's active call; other numbers are inactive results; nt = no result shown. Most compounds without a hit are left out; they make up all but 22% or so of the library.

SMILES	CYP2C19 act	Measles CPE	CYP2C9 act	CYP2C9 inh	CYP2C19 inhib
CCn1c(=O)cc(OCC(=O)Nc2ccccc2C#N)c2ccccc21	0.7	3	0.6	41	30
O=C1CN(C(=O)c2ccc(Br)o2)C(c2ccccc2)c2cc(Br)ccc2N1 (centres undefined)	0	8	0	100*	96*
COCCCN1CN(Cc2ccccc2)CNC1=S	nt	4	nt	nt	nt
CCn1c(SCC(=O)c2c[nH]c3ccccc23)nc2cc(S(=O)(=O)N3CCOCC3)ccc21	nt	23	nt	nt	nt
COc1ccc(Nc2nc(NCc3ccco3)nc(N/N=C/c3ccccc3)n2)cc1	1	24	0.4	61*	-5
CS(=O)(=O)N1CCC(C(=O)Nc2cccc(C(F)(F)F)c2)CC1	1	19	1.1	-13	5
Cc1cc(C)cc(C(=O)N2CC(C)SC2=Nc2cccc(S(=O)(=O)N(C)C)c2)c1 (centres undefined)	nt	17	nt	nt	nt
COC(=O)c1ccc(NC(=O)CSCc2ccccc2)cc1	0.7	3	0.6	38	26
CC1(C)Cc2noc(N)c2C(C)(C)N1OC(=O)c1ccco1	nt	28	nt	nt	nt
CCOC(=O)c1sc2nc(SCC(=O)NCc3ccco3)n(Cc3ccccc3)c(=O)c2c1C	nt	7	nt	nt	nt
Cn1c(=O)c2cc(S(=O)(=O)Nc3cccc(F)c3)ccc2n(C)c1=O	0.2	17	0.2	83*	76*
CCCn1c(=O)c2c(C(F)(F)F)cc(-c3ccco3)nc2n(CCC)c1=O	1.1	6	1.2	-17	-8
Cc1cc(C)n(-c2ccc(C(=O)C(C#N)c3nc4ccccc4n3C)cc2)n1 (centres undefined)	0.7	29	1	-3	30
Cc1c(NC(=S)NC(=O)c2ccco2)c(=O)n(-c2ccccc2)n1C	nt	14	nt	nt	nt
CC(=O)CC(=O)Nc1ccc(Nc2ccccc2)cc1	nt	8	nt	nt	nt
CC(NC(=S)N1CCOCC1)c1ccccc1 (centres undefined)	nt	10	nt	nt	nt
CC1(C)CC(=O)C2=C(C1)NC(=O)CC2c1cc2c(cc1Br)OCO2 (centres undefined)	0.9	11	0.9	14	15
Fc1ccccc1CSc1nnc(Cn2cnc3ccccc32)n1-c1ccccc1	0.2	24	0.7	32	83*
Cc1ccc(NC(=O)CCc2ccc(S(=O)(=O)NC3CCCCC3)cc2)cc1	0.8	31	0.6	41	22
O=C1c2ccccc2S(=O)(=O)N1CC(O)COc1ccc(Cl)cc1 (centres undefined)	0	20	0.3	67*	100*
CSc1nnc(-c2ccccc2N=Cc2c(C)[nH]n(-c3ccc4ccccc4c3)c2=O)c(=O)[nH]1	0.9	3	0.8	19	14
CCOC(=O)C1CCN(C(=O)c2ccc(Cl)c(NC3=NC4CS(=O)(=O)CC4S3)c2)CC1 (centres undefined)	nt	3	nt	nt	nt
Cc1ccc(S(=O)(=O)N2CCCC2c2nc3ccccc3s2)cc1 (centres undefined)	0.8	9	0.7	26	21
O=C(NCCc1c[nH]c2ccccc12)C1Cc2ccccc2CN1C(=O)c1ccco1 (centres undefined)	0	5	0.4	63*	95*
CC1(C)Cc2c(C#N)c(OCC(=O)c3ccc(Cl)cc3)nc(-c3ccoc3)c2CO1	0.2	10	0.6	38	79*
SMILES	CYP2C19 act	Measles CPE	CYP2C9 act	CYP2C9 inh	CYP2C19 inhib
COCCOC(=O)C1=C(C)OC(N)=C(C#N)C1c1ccc2c(c1)OCO2 (centres undefined)	0.2	1	0.3	68*	80*
O=C(C[n+]1cccc2ccccc21)c1ccccc1	nt	11	nt	nt	nt
O=C(COc1ccc(Cl)cc1Cl)N1CCCCCC1	0.7	3	1	0	29
Cc1cc(C)cc(C(=O)O/N=C(\N)c2ccc(Br)cc2)c1	1.1	8	3.5*	-247	-13
O=C(COC(=O)c1ccccc1C(=O)N1CCN(c2ccc(F)cc2)CC1)NCc1ccccc1	0.2	29	0.1	86*	82*
CCCOc1ccccc1C1NC(=O)NC(C)=C1C(=O)OCc1ccccc1 (centres undefined)	nt	11	nt	nt	nt
Cn1c(=O)[nH]c(=O)c2c1nc(N1CCCCCC1)n2CCSc1nc2ccccc2[nH]1	1	36	0.7	27	-5
Brc1ccc(-c2cnc3n2CCCC3)cc1	0.5	4	1	-2	50*
Cc1ccccc1-n1nc2c(c1NC(=O)c1c(-c3ccccc3Cl)noc1C)CSC2	0.7	3	0.5	50*	34
Cn1c(=O)cc(SCC(=O)N2CCCC2)c2ccc(Cl)cc21	0.7	7	1	-4	30
CC(C)=CC1C(C(=O)Nc2ccc(Br)cn2)C1(C)C (centres undefined)	0.8	25	0.7	35	23
N#Cc1ccc(-c2ccc(F)cc2)nc1SCC(=O)Nc1sc2c(c1C#N)CCC2	1.1	1	1	-3	-11
Cn1c(CCCNC(=O)c2ccccc2)nc2ccccc21	0.7	-1	2.4*	-138	32
Cc1ccc(S(=O)(=O)N(CC(=O)N2CCC(C)CC2)c2cccc(C)c2)cc1	0.2	14	0.1	86*	82*
O=C(Nc1cc(C(F)(F)F)ccc1N1CCCCC1)c1cccc([N+](=O)[O-])c1	0.7	2	0.4	56*	33
Cc1ccc2c(c1)nnn2C1CCN(S(=O)(=O)c2cccc(S(=O)(=O)N(C)C)c2)CC1	0.1	4	0.5	46	86*
Cc1ccc(C(=O)N2CCN(c3ccc([N+](=O)[O-])c(NCc4ccco4)c3)CC2)cc1	0.5	13	0.3	74*	46
CC1=C(C(=O)OC(C)C)C(c2cncc(-c3ccc(F)cc3)c2)C(C#N)=C(N)O1 (centres undefined)	nt	6	nt	nt	nt
NC(=O)c1ccc(C(F)(F)F)n(Cc2ccccc2Cl)c1=O	0.3	13	0.7	28	69*
COc1ccc(C(=O)NC(=S)Nc2cc(C)ccn2)cc1[N+](=O)[O-]	nt	10	nt	nt	nt
O=C1c2ccccc2C(=O)N1CC(O)Cn1nnc2ccccc21 (centres undefined)	0.4	7	0.7	34	59*
Cc1ccc(NC(=O)/C=C/c2cccc(C(F)(F)F)c2)cc1	nt	5	nt	nt	nt
COC(=O)C1C(=O)CC(C)(O)C(C(=O)OC)C1/C=C/c1ccccc1 (centres undefined)	1	4	0.9	7	2
CCOC(=O)Cc1nc2ccccc2[nH]1	0.9	9	1.1	-13	11
CCOc1ccc(Br)cc1C1C(C(=O)OC)=C(N)Oc2cc(N(C)C)ccc21 (centres undefined)	0.1	6	0.1	85*	94*
SMILES	CYP2C19 act	Measles CPE	CYP2C9 act	CYP2C9 inh	CYP2C19 inhib
COc1ccc(C2CC(c3ccc(Cl)cc3)=NN2C(=O)c2cccc([N+](=O)[O-])c2)cc1 (centres undefined)	nt	2	nt	nt	nt
COc1ccc(OC)c(N(CC(=O)NCc2ccccn2)S(C)(=O)=O)c1	1	12	1	5	1
O=C1CC(c2ccc(F)cc2)Cc2nc(N3CCOCC3)ncc21 (centres undefined)	0.2	6	0.8	25	77*
CCOc1ccc(OCc2ccc(C(=O)OCc3ccccn3)o2)cc1	0.5	7	0.4	55*	50*
CSc1nsc(SC)c1NC(=O)OCCc1ccccn1	0	5	0.6	35	95*
NC(=O)C1(N2CCCCC2)CCN(c2nc(-c3ccccc3)cs2)CC1	0	13	0.1	88*	95*
Cc1ccc(C(=O)OCC(=O)c2c[nH]c3ccccc23)cc1S(=O)(=O)N1CCCCC1	nt	38	nt	nt	nt
CCn1c(SCc2nc3ccccc3nc2C)nnc1-c1cccs1	0.1	nt	1.1	-8	93*
CC(C)(C)c1ccc(C(=O)N/C(=C/c2cccs2)C(=O)NCc2ccco2)cc1	nt	15	nt	nt	nt
Brc1ccc2nc(CSc3ncn[nH]3)cn2c1	0.5	9	1.1	-10	52*
